4-MU autofl: qHTS Assay for Spectroscopic Profiling in 4-MU Spectral Region. compound autofluorescence, 340/450 nm, 4-MU equivalents; stronger effect = higher value. max dye-equivalent concentration, M. 59,000 tested, 11% active; in the data active means max dye-equivalent concentration above about 10 nM; inconclusive means mostly about 1.1 nM to 9.6 nM
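Compounds in 100 mM Tris, pH 8.0, incubated 15 min at room temperature, then fluorescence read at 340 nm excitation/450 nm emission. Signal converted to 4-MU dye-equivalent concentration using an on-plate six-point 4-MU standard curve.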
HSD17B inh: qHTS Assay for Inhibitors of HSD17B4, hydroxysteroid (17-beta) dehydrogenase 4. Potency, µM (top dose mostly 57.1 µM), for inactives: top-dose activity change, negative = inhibition, actives largely listed as inhibitors. 75,000 tested, 7.6% active. recombinant HSD17B10, NADH fluorescence kinetic;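 further: the protocol describes HADH2 (HSD17B10) and not the HSD17B4 of the title; potency means the concentration at half of the fitted maximal effect; on the % scale 0 is the no-effect control and ±100 the full control effect; nearly all actives have a fitted effect of over 70% in size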
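Activity followed as NADH fluorescence increase (ex 360, em 450 nm) every 30 seconds for 4 min, using final 90 uM beta-hydroxybutyryl CoA and 1 mM NAD+. Recombinant His-tagged enzyme, 20 nM, pH 9.0 Tris buffer, 15 min compound preincubation.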
GBA mod: Glucocerebrosidase. purified enzyme, resorufin glucoside fluorescence (screen aimed at inhibitors), 20 min. Potency, µM. 48,000 tested, 1.1% active; in the data active means potency below about 15 µM; inconclusive means mostly about 16 µM to 33 µM;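 further: potency means the concentration at half of the fitted maximal effect; the screen sought inhibitors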
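Compounds titrated against 0.2 nM normal enzyme, 30 uM resorufin beta-D-glucopyranoside substrate, citrate/phosphate buffer with taurocholate and tween-20, pH 5.9. Reaction ran 20 min at room temperature; fluorescence (Ex 548/Em 600) gave AC50.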
A350 autofl: qHTS Assay for Spectroscopic Profiling in A350 Spectral Region | max dye-equivalent concentration, M | 59,000 tested, 11% active | Compound autofluorescence, 340/450 nm, Alexa 350 dye-equivalents; stronger effect = higher value; in the data active means max dye-equivalent concentration above about 10 nM; inconclusive means mostly about 1.1 nM to 9.6 nM
HADH2 inh: qHTS Assay for Inhibitors of HADH2 (Hydroxyacyl-Coenzyme A Dehydrogenase, Type II) | recombinant HADH2, NADH fluorescence, beta-hydroxybutyryl-CoA | 73,000 tested, 3.4% active | 3-hydroxyacyl-CoA dehydrogenase type-2 (Homo sapiens), Q99714 | Potency, µM (series often up to 57.1 µM), for the others: at the top dose activity change, negative = inhibition, most hits filed as inhibitors; further: potency means the concentration at half of the fitted maximal effect; on the % scale 0 is the no-effect control and ±100 the full control effect; nearly all actives have a fitted effect of over 60% in size
Target sequence (Q99714 whole entry, looked up, one chain of several): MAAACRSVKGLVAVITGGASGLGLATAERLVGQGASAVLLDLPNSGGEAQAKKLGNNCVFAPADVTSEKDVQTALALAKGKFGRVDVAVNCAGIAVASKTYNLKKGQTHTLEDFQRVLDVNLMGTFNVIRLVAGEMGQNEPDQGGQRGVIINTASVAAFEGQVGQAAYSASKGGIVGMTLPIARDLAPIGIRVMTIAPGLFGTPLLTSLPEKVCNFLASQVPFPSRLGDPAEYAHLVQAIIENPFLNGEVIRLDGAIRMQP
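20 nM HADH2 + cpd, 15 min RT; add 1 mM NAD+/90 uM beta-hydroxybutyryl-CoA; kinetic fluorescence 360/450 nm, 4 min. Tris-HCl pH 9.0, 0.01% Tween-20.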
AID923: qHTS Assay for Allosteric/Competitive Inhibitors of Caspase-1: Spectroscopic Profiling in AFC Spectral Region; 75,000 tested, 1.1% active; AID 923, 2007; compound fluorescence, AFC spectral region (405/520 nm); Potency, µM (doses to about 57.5 µM), inactives show top-dose fluorescence increase, most hits filed as activators; further: potency means the concentration at half of the fitted maximal effect; 0% is about no effect
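Baseline compound fluorescence (AFC region, 405 nm ex/520 nm em) taken from the intercept of kinetic reads with 50 nM caspase-1 and 5 uM Ac-WEHD-AFC; normalized to an on-plate AFC standard curve; compounds titrated up to 57 uM.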
Numbers without * were called inactive; ! = not active in a repeat; [ ] = remark or other dose. Most compounds without a hit are left out; they make up all but 13% or so of the library. Unless noted, the call rests on the fitted dose curve; in most records, active means well fitted curve in the direction sought with a large enough effect; inconclusive means small, poorly fitted or top-dose-only effect, or another doubt; inactive means no such curve, though single readings can be large; an effect the other way counts as inactive or inconclusive.

How did CCCCCn1c(=O)[nH]c2cc(C(=O)NCCCN(CC)CC)ccc2c1=O do in these assays?
4-MU autofl: 4.5e-08M*; HSD17B inh: 25µM*; GBA mod: >77; A350 autofl: 4.5e-08M*; HADH2 inh: -7%; AID923: -3%

How did O=C(Nc1cccc(F)c1)N1CC[C@@]2(CCCN(C(=O)c3ccco3)C2)C1 do in these assays?
4-MU autofl: inactive; HSD17B inh: 6%; A350 autofl: inactive; HADH2 inh: 3%; AID923: 0%

How did COc1ccc(S(=O)(=O)n2nc(OC(=O)c3ccccc3)cc2N)cc1 do in these assays?
4-MU autofl: 1.3e-08M*; HSD17B inh: 0%; GBA mod: >77; A350 autofl: 1.4e-08M*; HADH2 inh: 16µM*; AID923: -1%

How did C[C@@H](NC(=O)C1(N)CCCC1)C(=O)O do in these assays?
4-MU autofl: inactive; HSD17B inh: 7%[11.4 µM]; A350 autofl: inactive; HADH2 inh: 7%[11.4 µM]; AID923: 6%[11.5 µM]

Results for CCOC(=O)CSc1ccc2nnc(-c3ccccc3)n2n1 ?
HSD17B inh: 32µM*; HADH2 inh: 18%; AID923: -2%

How did N#Cc1c(-c2ccco2)nc(NCC2CCCO2)[nH]c1=O (centres undefined) do in these assays?
4-MU autofl: inactive; HSD17B inh: -4%; GBA mod: >77; A350 autofl: inactive; HADH2 inh: 3%; AID923: 1%

Results for CCOC(=O)c1nc2sc3c(c2c(=O)[nH]1)CCCC3 ?
HSD17B inh: 25µM*; HADH2 inh: 32µM*; AID923: 10%

Results for COC(=O)c1ccccc1NC(=O)c1noc2c1CCC2 ?
4-MU autofl: inactive; HSD17B inh: 25µM*; GBA mod: >77; A350 autofl: inactive; HADH2 inh: 16µM*; AID923: 0%

How did OC[C@@H]1O[C@@H](n2cnc3c(SCc4ccccc4)ncnc32)[C@@H](O)[C@H]1O do in these assays?
4-MU autofl: inactive; HSD17B inh: 5%[11.4 µM]; A350 autofl: inactive; HADH2 inh: 21%[11.4 µM]; AID923: 0%[11.5 µM]

What do the screens show for `O=C(c1csnn1)N1CCC2(CC1)CCN(C(c1ccccc1)c1ccccc1)CC2`?
4-MU autofl: inactive; HSD17B inh: 0%; A350 autofl: inactive; HADH2 inh: -3%; AID923: -3%

How did Cc1cc(NC(=O)CSC2=Nc3ccccc3C3=NC(Cc4ccccc4)C(=O)N23)n[nH]1 (centres undefined) do in these assays?
4-MU autofl: 1.6e-08M*; HSD17B inh: -27%; GBA mod: >77; A350 autofl: 1.7e-08M*; HADH2 inh: 4%; AID923: 2%

What do the screens show for `Cc1ccc(Cn2nnc3c(=O)[nH]c(C4CCN(S(=O)(=O)c5cc(C)ccc5C)CC4)nc32)cc1`?
4-MU autofl: inactive; HSD17B inh: inconclusive; GBA mod: inconclusive; A350 autofl: inactive; HADH2 inh: -16%; AID923: 2%

What do the screens show for `CCOc1ccccc1C(=O)N(C)Cc1cc2ccccc2[nH]c1=O`?
4-MU autofl: inactive; HSD17B inh: inconclusive; GBA mod: >77; A350 autofl: inactive; HADH2 inh: -10%; AID923: 0%

How did COCCN1C(=O)c2ccccc2C(C(=O)NCCCN2CCCC2=O)C1c1c[nH]c2ccccc12 (centres undefined) do in these assays?
4-MU autofl: inactive; HSD17B inh: -6%; GBA mod: >77; A350 autofl: inactive; HADH2 inh: -7%; AID923: 0%

Results for O=C(c1csnn1)N1CCC[C@@]2(CCN(c3ccccn3)C2)C1 ?
4-MU autofl: inactive; HSD17B inh: -13%; A350 autofl: inactive; HADH2 inh: -10%; AID923: 0%

How did C=CCOc1ccc2ccccc2c1CNc1ncn[nH]1 do in these assays?
4-MU autofl: inactive; HSD17B inh: 15%; GBA mod: >77; A350 autofl: inactive; HADH2 inh: 12%; AID923: 1%

How did COC(=O)NC(CC(C)=O)c1ccco1 (centres undefined) do in these assays?
HSD17B inh: 7%[11.4 µM]; HADH2 inh: -1%[11.4 µM]; AID923: 0%[11.5 µM]

What do the screens show for `Nc1nonc1-c1nc2ccccc2n1CC(=O)N1CCCCC1`?
4-MU autofl: inactive; HSD17B inh: 3%; GBA mod: inactive; A350 autofl: inactive; HADH2 inh: 10%; AID923: 0%

How did COC(=O)[C@@]1(Cc2ccccc2)[C@H]2c3cc(C(=O)N(C)C)n(Cc4ccsc4Br)c3C[C@H]2CN1C(=O)c1ccccc1 do in these assays?
HSD17B inh: 7%; HADH2 inh: 8%; AID923: 0%

Results for Cc1ccc(C)c(S(=O)(=O)N2CCC(c3nc4c(nnn4Cc4ccc(F)cc4)c(=O)[nH]3)CC2)c1 ?
4-MU autofl: inactive; HSD17B inh: -20%; GBA mod: 7.1*; A350 autofl: inactive; HADH2 inh: -8%; AID923: -2%

Results for CCN(CC)C(=O)CSc1nnc(-c2ccccc2)n1N ?
4-MU autofl: 1.7e-08M*; HSD17B inh: inconclusive; GBA mod: >77; A350 autofl: inconclusive; HADH2 inh: 7%; AID923: 0%

What do the screens show for `COCc1cc(C)nc(Nc2ccc(C)c(C)c2)c1C#N`?
HSD17B inh: -16%; HADH2 inh: -5%; AID923: 14%

How did CCc1ccc(NC(=O)c2noc3c2CCCCC3)cc1 do in these assays?
4-MU autofl: inactive; HSD17B inh: 32µM*; GBA mod: >77; A350 autofl: inactive; HADH2 inh: -17%; AID923: 0%

Results for Cc1ccc(C(=O)/C=C/Nc2ccccn2)cc1 ?
4-MU autofl: 5.7e-08M*; A350 autofl: 6.9e-08M*

Results for COc1ccc(CC(=O)Nc2oc(-c3ccccc3)c(-c3ccccc3)c2C#N)cc1OC ?
HSD17B inh: 7.9µM*; HADH2 inh: inconclusive; AID923: 1%

Results for O=C(CSc1nnc(-c2ccccc2)o1)N1CCN(c2ccccc2)CC1 ?
4-MU autofl: 6.9e-08M*; HSD17B inh: 25µM*; GBA mod: >77; A350 autofl: 7.3e-08M*; HADH2 inh: 32µM*; AID923: 2%

Results for COc1ccc(-c2cc3ccccc3n2CC(O)Cn2nc(C)cc2C)cc1 (centres undefined) ?
4-MU autofl: inactive; HSD17B inh: 25µM*; GBA mod: >77; A350 autofl: inactive; HADH2 inh: -22%; AID923: 4%

How did O=C1CC(C(=O)Nc2ccccc2C(=O)O)C(c2ccccc2)O1 (centres undefined) do in these assays?
4-MU autofl: inactive; HSD17B inh: 3%; A350 autofl: inactive; HADH2 inh: -1%; AID923: -1%

Source: PubChem
